Holding throughout (design): scale not given: direction of the effect not stated beside the values
Experiment [1] addresses Protein translocase subunit SecA (Escherichia coli (strain K12)) (UniProt P10408). Kind of experiment: Assay to Identify E. coli SecA ATPase Inhibitors. Type of experiment: functional. As to conditions: 30 µM.
The target in experiment [2] is T1, Ubiquitin-activating enzyme e1, putative (Leishmania donovani (strain BPK282A1)) (UniProt E9BSI1).
T1 sequence (whole entry): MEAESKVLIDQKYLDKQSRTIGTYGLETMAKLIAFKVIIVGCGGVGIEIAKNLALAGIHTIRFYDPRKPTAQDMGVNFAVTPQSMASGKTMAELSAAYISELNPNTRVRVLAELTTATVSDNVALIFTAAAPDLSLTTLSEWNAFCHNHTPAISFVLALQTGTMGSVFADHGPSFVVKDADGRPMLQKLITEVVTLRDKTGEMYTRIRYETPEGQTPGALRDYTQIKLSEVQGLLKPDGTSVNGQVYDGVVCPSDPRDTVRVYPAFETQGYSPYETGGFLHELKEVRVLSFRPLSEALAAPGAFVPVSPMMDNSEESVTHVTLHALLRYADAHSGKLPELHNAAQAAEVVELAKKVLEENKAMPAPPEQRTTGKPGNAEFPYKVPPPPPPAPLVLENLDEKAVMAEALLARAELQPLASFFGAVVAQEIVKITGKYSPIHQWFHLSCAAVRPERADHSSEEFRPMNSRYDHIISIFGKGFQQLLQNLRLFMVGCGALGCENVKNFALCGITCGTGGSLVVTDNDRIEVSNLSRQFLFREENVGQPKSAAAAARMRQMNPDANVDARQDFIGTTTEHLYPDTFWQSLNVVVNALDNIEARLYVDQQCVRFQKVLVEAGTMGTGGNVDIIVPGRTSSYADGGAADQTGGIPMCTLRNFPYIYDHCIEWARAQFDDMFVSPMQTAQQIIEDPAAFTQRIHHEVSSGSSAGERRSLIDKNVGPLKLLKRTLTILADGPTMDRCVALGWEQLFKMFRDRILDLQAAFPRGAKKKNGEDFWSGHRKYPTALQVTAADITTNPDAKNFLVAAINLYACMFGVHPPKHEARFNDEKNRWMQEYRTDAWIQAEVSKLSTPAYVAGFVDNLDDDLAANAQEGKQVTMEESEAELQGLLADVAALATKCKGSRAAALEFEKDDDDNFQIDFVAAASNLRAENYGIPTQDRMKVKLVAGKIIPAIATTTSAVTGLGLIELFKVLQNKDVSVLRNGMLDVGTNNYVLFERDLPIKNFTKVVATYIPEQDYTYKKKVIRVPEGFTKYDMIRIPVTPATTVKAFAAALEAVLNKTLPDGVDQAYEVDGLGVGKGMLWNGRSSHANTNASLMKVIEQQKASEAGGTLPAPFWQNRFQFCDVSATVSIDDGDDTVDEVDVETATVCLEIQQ
Kind of experiment: Leishmania donovani Ubiquitin Activating Enzyme (LdE1). The following applies: 30 µM. Type of experiment: functional.

Experiment [3] addresses T2, Aspartate--tRNA(Asp/Asn) ligase (Mycobacterium tuberculosis (strain ATCC 25618 / H37Rv)) (UniProt P9WFW3).
T2 sequence (whole entry): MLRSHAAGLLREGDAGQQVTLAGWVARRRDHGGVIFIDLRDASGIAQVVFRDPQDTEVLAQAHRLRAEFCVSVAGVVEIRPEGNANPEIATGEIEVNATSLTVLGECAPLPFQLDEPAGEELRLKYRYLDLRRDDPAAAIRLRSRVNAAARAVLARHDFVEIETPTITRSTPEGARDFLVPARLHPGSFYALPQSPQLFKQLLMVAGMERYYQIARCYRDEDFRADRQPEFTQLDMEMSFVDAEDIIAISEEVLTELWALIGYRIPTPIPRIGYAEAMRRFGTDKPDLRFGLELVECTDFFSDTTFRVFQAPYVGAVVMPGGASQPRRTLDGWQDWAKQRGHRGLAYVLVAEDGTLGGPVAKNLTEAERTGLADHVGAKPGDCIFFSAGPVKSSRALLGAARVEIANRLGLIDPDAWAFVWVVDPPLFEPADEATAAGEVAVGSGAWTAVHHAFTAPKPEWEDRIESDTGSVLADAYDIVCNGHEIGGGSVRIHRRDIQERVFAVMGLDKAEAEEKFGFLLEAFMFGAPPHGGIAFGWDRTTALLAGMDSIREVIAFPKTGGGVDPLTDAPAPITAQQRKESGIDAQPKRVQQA
The experiment in a line: Assay for Asp RNA synthetase-1 from Mycobacterium tuberculosis. Type of experiment: functional. As to conditions: 30 µM.

In experiment [4] the target is AMP-activated protein kinase, AMPK (Homo sapiens) (UniProt P54646+O43741+P54619+Q9UGJ0+Q9Y478+Q13131+Q9UGI9). Kind of experiment: AMP-dependent Kinase enzyme assay. An in vitro enzyme assay that detects ADP turnover that is directly proportional to AMPK activity. This uses naive AMPK that is activated during the assay with MK-8722. Type of experiment: functional. As to conditions: 30 µM.

The target of experiment [5] is Sialic acid-binding Ig-like lectin 9 (Homo sapiens) (UniProt Q9Y336). Kind of experiment: Hs-Siglec9 ALPHAscreen SOP 20170721. As to conditions: 10 µM. (Alpha assays give light when donor and acceptor beads are brought close together.)
Sequence of Sialic acid-binding Ig-like lectin 9 (Homo sapiens) (Q9Y336 whole entry): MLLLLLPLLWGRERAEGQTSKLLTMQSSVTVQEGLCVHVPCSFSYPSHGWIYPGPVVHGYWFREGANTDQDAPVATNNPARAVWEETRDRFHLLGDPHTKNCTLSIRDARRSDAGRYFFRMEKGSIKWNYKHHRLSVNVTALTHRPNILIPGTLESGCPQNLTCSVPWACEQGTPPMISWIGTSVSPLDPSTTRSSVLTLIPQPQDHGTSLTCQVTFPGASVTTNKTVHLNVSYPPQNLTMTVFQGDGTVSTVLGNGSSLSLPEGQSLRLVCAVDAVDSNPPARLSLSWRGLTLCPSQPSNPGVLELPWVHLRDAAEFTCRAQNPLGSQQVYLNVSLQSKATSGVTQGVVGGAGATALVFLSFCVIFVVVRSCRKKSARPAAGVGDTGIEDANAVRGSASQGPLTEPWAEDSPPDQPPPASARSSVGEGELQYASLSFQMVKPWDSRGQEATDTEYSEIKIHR
The next experiment has as its system Trypanosoma cruzi. The experiment in a line: Trypanosoma cruzi phosphomannomutase and mannose-1-phosphate guanylyltransferase assay. Type of experiment: functional. As to conditions: 10 µM.
In experiment [6] the target is T3, Arginase-2, mitochondrial (Homo sapiens) (UniProt P78540).
T3 sequence (whole entry): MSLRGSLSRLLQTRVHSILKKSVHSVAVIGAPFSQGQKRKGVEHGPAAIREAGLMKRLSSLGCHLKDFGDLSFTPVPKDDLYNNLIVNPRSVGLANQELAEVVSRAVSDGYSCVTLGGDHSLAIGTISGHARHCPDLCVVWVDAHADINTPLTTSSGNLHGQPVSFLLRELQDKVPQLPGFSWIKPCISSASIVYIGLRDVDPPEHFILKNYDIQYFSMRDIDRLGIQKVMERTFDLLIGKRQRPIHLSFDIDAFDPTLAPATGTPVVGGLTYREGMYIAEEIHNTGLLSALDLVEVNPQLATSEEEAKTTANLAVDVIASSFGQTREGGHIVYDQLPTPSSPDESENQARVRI
Kind of experiment: in vitro enzyme assay to detect the production of urea directly proportional to the activity of Arginase II. Further: in the data most compounds retested in dose-response had high values. Type of experiment: functional. The following applies: 33.3 µM.

The target of experiment [7] is T4, Proteasome subunit beta (Trypanosoma cruzi) (UniProt O96673).
T4 sequence (whole entry): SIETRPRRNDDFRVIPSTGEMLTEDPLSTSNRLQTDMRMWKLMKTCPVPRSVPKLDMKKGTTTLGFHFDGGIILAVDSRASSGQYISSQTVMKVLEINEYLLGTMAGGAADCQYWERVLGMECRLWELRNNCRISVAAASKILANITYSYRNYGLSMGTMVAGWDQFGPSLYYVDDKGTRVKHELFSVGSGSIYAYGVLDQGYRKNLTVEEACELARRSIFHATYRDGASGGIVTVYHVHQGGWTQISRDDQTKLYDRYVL
The experiment in a line: Trypanosoma cruzi proteasome chymotrypsin-like activity (TcProtChymo) assay. Further: in the data most compounds retested in dose-response had high values. Type of experiment: functional. As to conditions: 9.37 µM.

The species entered for another experiment is Homo sapiens. Kind of experiment: To identify inhibition of the IFN signalling (Jak-Stat) pathway via expression of an eGFP reporter gene under the control of an IFN-stimulated response element (ISRE) containing MxA promoter. Type of experiment: functional. The following applies: 30 µM.
Experiment [8] deals with Shiga toxin 2 (Escherichia coli O157:H7) (UniProt P09385+P09386). Kind of experiment: E. coli 0.157:H7 Shiga Toxin SOP - stx2 screening assay. Type of experiment: functional. The following applies: 30 µM.
Experiment [9] deals with T5, Tyrosyl-tRNA synthetase, putative (Trypanosoma cruzi (strain CL Brener)) (UniProt Q4DSP6).
T5 sequence (whole entry): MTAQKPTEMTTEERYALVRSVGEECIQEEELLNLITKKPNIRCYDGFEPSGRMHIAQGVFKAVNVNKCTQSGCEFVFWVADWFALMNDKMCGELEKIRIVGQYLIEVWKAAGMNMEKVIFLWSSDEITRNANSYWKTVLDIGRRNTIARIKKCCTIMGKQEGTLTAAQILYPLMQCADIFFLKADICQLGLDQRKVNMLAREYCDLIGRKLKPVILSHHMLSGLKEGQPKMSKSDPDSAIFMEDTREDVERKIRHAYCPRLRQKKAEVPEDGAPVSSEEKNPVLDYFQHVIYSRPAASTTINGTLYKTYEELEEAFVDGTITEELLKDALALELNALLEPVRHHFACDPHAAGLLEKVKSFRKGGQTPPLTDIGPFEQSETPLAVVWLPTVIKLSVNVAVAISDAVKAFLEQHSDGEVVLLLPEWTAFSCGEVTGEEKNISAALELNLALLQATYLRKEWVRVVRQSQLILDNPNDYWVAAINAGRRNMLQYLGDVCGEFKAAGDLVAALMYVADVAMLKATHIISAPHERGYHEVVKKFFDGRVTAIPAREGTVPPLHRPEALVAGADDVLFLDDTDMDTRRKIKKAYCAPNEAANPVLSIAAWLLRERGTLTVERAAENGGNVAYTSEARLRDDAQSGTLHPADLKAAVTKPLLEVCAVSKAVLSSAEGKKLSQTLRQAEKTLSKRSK
The experiment in a line: Trypanosoma cruzi tyrosyl tRNA synthetase (TcYRS) _High Tyrosine SOP. Further: in the data most compounds retested in dose-response had high values. Type of experiment: functional. The following applies: 30 µM.

The target in experiment [10] is T5, Tyrosyl-tRNA synthetase, putative (Trypanosoma cruzi (strain CL Brener)). Kind of experiment: Trypanosoma cruzi tyrosyl tRNA synthetase (TcYRS) SOP. Type of experiment: functional. As to conditions: 30 µM.
Experiment [11] deals with Chromo domain-containing protein 1 (Saccharomyces cerevisiae (strain ATCC 204508 / S288c) (Baker's yeast)) (UniProt P32657). Kind of experiment: ScCHD-1 Enzyme Inhibition Assay. Further: in the data most compounds retested in dose-response had high values. As to conditions: 30 µM. Type of experiment: functional.
Sequence of Chromo domain-containing protein 1 (Saccharomyces cerevisiae (strain ATCC 204508 / S288c) (Baker's yeast)) (P32657 whole entry, the tested form may be a part): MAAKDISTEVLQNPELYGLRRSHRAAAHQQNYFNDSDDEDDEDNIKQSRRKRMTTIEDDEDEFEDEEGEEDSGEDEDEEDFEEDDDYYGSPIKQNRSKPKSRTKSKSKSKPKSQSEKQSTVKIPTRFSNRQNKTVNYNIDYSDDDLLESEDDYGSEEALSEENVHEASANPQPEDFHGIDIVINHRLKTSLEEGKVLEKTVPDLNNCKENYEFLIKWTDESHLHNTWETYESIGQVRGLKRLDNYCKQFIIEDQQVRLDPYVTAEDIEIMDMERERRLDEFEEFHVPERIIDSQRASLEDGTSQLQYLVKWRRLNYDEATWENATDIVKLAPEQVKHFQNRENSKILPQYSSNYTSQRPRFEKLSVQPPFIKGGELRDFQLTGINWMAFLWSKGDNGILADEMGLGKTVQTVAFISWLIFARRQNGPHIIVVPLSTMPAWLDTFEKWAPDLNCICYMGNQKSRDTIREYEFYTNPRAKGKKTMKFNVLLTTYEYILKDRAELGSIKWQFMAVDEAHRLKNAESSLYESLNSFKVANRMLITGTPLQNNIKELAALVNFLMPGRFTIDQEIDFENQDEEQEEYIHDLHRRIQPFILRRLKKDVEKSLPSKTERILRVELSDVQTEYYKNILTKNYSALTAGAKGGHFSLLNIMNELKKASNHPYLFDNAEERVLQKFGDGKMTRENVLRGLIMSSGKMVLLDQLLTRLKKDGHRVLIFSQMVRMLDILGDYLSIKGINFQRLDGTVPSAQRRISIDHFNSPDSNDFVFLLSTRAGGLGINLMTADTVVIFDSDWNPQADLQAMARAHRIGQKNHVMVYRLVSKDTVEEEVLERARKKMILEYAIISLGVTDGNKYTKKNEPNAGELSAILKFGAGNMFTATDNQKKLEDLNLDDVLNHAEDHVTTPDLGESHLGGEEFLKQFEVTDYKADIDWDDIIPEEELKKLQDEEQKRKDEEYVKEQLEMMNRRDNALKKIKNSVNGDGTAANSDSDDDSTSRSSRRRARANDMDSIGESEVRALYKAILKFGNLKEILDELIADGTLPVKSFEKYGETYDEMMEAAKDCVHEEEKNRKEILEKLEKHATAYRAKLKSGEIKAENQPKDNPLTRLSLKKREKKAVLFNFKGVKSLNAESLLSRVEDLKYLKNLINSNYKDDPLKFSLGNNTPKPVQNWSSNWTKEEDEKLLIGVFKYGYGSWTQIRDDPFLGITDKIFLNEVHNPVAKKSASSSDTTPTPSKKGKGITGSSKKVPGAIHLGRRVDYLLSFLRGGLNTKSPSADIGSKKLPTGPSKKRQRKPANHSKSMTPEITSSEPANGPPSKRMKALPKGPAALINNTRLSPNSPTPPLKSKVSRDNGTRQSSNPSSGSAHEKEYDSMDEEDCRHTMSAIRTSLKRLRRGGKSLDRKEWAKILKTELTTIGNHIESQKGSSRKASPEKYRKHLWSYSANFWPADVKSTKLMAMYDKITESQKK

SMILES strings stand for the structures. For some of these results: Entries with a potency or affinity are not part of this list.

Sequence of Protein translocase subunit SecA (Escherichia coli (strain K12)) (P10408 whole entry): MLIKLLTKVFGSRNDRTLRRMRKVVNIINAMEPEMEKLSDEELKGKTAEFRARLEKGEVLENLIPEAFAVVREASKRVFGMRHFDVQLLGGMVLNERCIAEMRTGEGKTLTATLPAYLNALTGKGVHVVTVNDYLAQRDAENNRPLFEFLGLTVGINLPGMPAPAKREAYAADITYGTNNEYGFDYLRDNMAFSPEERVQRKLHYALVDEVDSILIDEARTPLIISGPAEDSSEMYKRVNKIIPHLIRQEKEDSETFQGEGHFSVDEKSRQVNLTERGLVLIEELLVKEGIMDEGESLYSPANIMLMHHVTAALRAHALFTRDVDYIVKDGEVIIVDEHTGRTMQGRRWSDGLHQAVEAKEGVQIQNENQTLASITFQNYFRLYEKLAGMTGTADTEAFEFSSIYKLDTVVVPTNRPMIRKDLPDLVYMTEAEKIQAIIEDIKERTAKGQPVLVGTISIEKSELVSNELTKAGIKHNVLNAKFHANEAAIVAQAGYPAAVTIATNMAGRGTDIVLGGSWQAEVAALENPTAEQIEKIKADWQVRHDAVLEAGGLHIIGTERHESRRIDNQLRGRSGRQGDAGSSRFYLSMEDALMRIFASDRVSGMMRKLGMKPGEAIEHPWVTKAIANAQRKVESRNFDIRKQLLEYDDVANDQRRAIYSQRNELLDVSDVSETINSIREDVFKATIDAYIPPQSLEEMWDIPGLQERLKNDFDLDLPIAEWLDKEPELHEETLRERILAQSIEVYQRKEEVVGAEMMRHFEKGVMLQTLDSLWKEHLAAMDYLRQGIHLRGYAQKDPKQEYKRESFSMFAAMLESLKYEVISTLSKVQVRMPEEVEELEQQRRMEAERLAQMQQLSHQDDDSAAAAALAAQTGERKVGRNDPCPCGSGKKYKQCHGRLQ

For the compound `COC[C@]12COC[C@H]1CN(Cc1cccnc1OC)C2`, the Percent Effect was -3.99% in experiment [1]; 9.33% in experiment [2]; -1.36% in experiment [3]; 1.98% in experiment [4]; 1.86% in experiment [5]; -4.32% in the experiment on Trypanosoma cruzi. In addition, the Percent Effect in experiment [6] is -8.63%; in experiment [7], 18.7%; in the experiment filed under Homo sapiens, -3.88%; in experiment [8], -17.2%; in experiment [9], 7.41%; in experiment [10] it was 5.13%. Further, the Percent Effect in experiment [11] was -3.25%.
On to `CN(Cc1cccnc1)[C@@H]1CN(CC2CC2)[C@@H]2CCCO[C@H]12`, for which the Percent Effect is -1.86% in experiment [1]; 2.67% in experiment [2]; 3.49% in [3]; 2.59% in [4]; 2.23% in [5]; -4.05% in the experiment on Trypanosoma cruzi. The Percent Effect is -57.2% in experiment [6]; 3.42% in experiment [7]; -1.28% in the experiment filed under Homo sapiens; -18% in [8]; 2.08% in experiment [9]; 5% in experiment [10]. Moreover, the Percent Effect in [11] was -8.32%.
As to `Cc1oc(-c2ccco2)nc1CC(=O)N1CCN(CC(C)(C)O)CC1`, the Percent Effect in [1] is -3.06%; in [2], 5.2%; in experiment [3], 0.144%; in experiment [4] it was -3.3%; in [5] it was 5.79%; in the experiment with Trypanosoma cruzi, -0.294%. Moreover, the Percent Effect in experiment [6] was 5.68%; in experiment [7], 8%; in the experiment listed under Homo sapiens, 22.9%; in experiment [8] it was 30.6%; in experiment [9] it was 2.86%; in [10], 9.41%. Further, the Percent Effect in experiment [11] was -21.6%.
For `CCN1CCC2(COCc3cnc(NCC4CC4)nc32)C1` (configuration not stated), the Percent Effect in experiment [1] was 1.53%; in experiment [2], 0%; in experiment [3] it was 0.296%; in [4], -4.7%; in experiment [5], 2.85%; with Trypanosoma cruzi, 5.95%. The Percent Effect in [6] is -2%; in experiment [7], 3.68%; in the experiment filed under Homo sapiens, 18.1%; in experiment [8], -28.9%; in [9] it was 0%; in [10], 8.64%. Besides, the Percent Effect in [11] is -0.871%.

Source of the values: ChEMBL document CHEMBL3988442, “University of Dundee, Small-Polar-MMV Screening Library” (2021).
